Source: PubChem BioAssay (National Center for Advancing Translational Sciences (NCATS))
An excerpt weighted towards active compounds, which were near 12% of everything screened.
TDP1 inh = qHTS Assay for Inhibitors of Tyrosyl-DNA Phosphodiesterase (TDP1); Tyrosyl-DNA phosphodiesterase 1 (Homo sapiens), Q9NUW8; recombinant TDP1, AlphaScreen DNA substrate cleavage; Potency, µM (highest dose often 130 µM), actives largely listed as inhibitors; 350,000 compounds, 0.28% hits; AID 485290, 2010; also: nearly all actives have a fitted effect of over 40% in size
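Here, a 5' biotin and 3' phosphotyrosine-FITC DNA oligonucleotide reports Tdp1 activity: intact substrate bridges AlphaScreen beads, while cleavage leaves a 3' phosphate and drops signal. All incubations at room temperature.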
G9a inh = qHTS Assay for Inhibitors of Histone Lysine Methyltransferase G9a; AID 504332, 2011; Potency, µM (series often up to 102 µM), most hits filed as inhibitors; G9a H3K9 monomethylation, AlphaScreen, 2 h; 350,000 compounds, 8.8% hits; Histone-lysine N-methyltransferase EHMT2 (Homo sapiens), Q96KQ7; also: nearly all actives have a fitted effect of over 75% in size
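G9a (20 nM) was preincubated 15 min with compound, then reacted 2 h at room temperature with 500 nM biotin-H3K9 peptide and 20 µM SAM. Monomethyl-H3K9 detected by AlphaScreen using anti-H3K9me1 antibody.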
BAZ2B block = qHTS Assay for Inhibitors of BAZ2B; Bromodomain adjacent to zinc finger domain protein 2B (Homo sapiens), Q9UIF8; AlphaScreen BAZ2B-H3K14Ac peptide displacement; AID 504333, 2011; 360,000 compounds, 4.4% hits; Potency, µM (series often up to 114 µM), most hits filed as inhibitors; also: nearly all actives have a fitted effect of over 60% in size
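In this displacement format the biotinylated H3(5-23) peptide acetylated at Lys14 serves as ligand at 50 nM, with BAZ2B at 50 nM in PBS pH 7.4 containing 0.01% Tween-20. Donor and acceptor beads are 10 ug/mL final.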
JMJD2A Tudor inh = qHTS Assay for Inhibitors of JMJD2A-Tudor Domain; Lysine-specific demethylase 4A (Homo sapiens), O75164; AlphaScreen JMJD2A-Tudor / H3K4me3 peptide binding; Potency, µM (series often up to 114 µM), actives largely listed as inhibitors; 390,000 compounds, 4.4% hits; also: nearly all actives have a fitted effect of over 50% in size
HP1b binding inh = HTS for Inhibitors of HP1-beta Chromodomain Interactions with Methylated Histone Tails; Chromobox protein homolog 1 (Homo sapiens), P83916; AlphaScreen HP1-beta / biotin-H3K9me3 peptide binding; Potency, µM (doses to about 114 µM), actives largely listed as inhibitors; 390,000 compounds, 0.56% hits; AID 540317, 2011; also: nearly all actives have a fitted effect of over 70% in size
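AlphaScreen: HP1-beta (50 nM) preformed 30 min with biotin-H3(1-18)K9me3 peptide (50 nM) in PBS pH 7.4, 0.01% Tween-20. Compound added for 30 min at RT, then streptavidin donor/nickel chelate acceptor beads (10 ug/mL) for 30 min.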
Sfp inh = qHTS Assay for Inhibitors of Bacillus subtilis Sfp phosphopantetheinyl transferase (PPTase) | Biochemical Sfp PPTase activity, qHTS | AID 1490, 2009 | Potency, µM, usual class: inhibitors | 4'-phosphopantetheinyl transferase ffp (Bacillus subtilis), Q9F4F7 | 310,000 compounds, 3.5% hits;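 also: the enzyme is Sfp with the accession as filed and its product quenches rhodamine fluorescence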
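Fluorescence-quenching assay with 15 nM Sfp, 5 uM rhodamine-CoA and 12.5 uM BHQ-2-labelled ybbR peptide in pH 7.6 Hepes/MgCl2 buffer. Enzyme was pre-incubated with compound for 15 min at room temperature. Rate was taken from the 30-min fluorescence change (525/598 nm).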
Each line names hits and unclear results; the compound was inactive in the other large screens. Calls follow the shape of the dose curve; as a rule, active = well fitted curve in the direction sought with a large enough effect; inconclusive = small, poorly fitted or top-dose-only effect, or another doubt; inactive = no such curve, though single readings can be large; an effect the other way counts as inactive or inconclusive.

Cc1ccn(CC(=O)N2CCCC(N3CCN(Cc4ccc5c(c4)OCO5)CC3)C2)n1 (stereo unspecified)	G9a inh inconclusive
O=C(c1ccccc1)N1CCN(C(=O)c2nn3c(C(F)(F)F)cc(-c4ccco4)nc3c2Br)CC1	G9a inh inconclusive
CCCc1nn2c(=O)cc(CSCC(=O)Nc3ccc(OC)cc3)nc2s1	G9a inh inconclusive
COCCNC(=O)CN(C(=O)CCC(=O)Nc1cc(C)on1)c1cccc(C)c1C	G9a inh inconclusive, JMJD2A Tudor inh 79µM
CC(=O)Oc1ccc2c(=O)c(Oc3ccccc3)c(C)oc2c1OC(C)=O	G9a inh 3.2µM, JMJD2A Tudor inh inconclusive, Sfp inh inconclusive
Cc1ccccc1N=Nc1ccc(N=Nc2c(O)ccc3ccccc23)c(C)c1	G9a inh 1.3µM (no result: BAZ2B block, JMJD2A Tudor inh, HP1b binding inh)
COc1cc(O)c(C(CCN2CCN(c3ccccc3)CC2)c2cc(OC)c(OC)c(OC)c2)c(OC)c1 (stereo unspecified)	BAZ2B block inconclusive, JMJD2A Tudor inh 40µM, HP1b binding inh inconclusive
CC(C)[C@H](N)c1nnc(SCc2ccc(Cl)cc2)o1	JMJD2A Tudor inh 14µM (no result: G9a inh)
COc1ccc(C2CC(c3ccccc3)=NN2C(=O)CN2CCN(Cc3ccccc3)CC2)cc1 (stereo unspecified)	G9a inh inconclusive, BAZ2B block 35µM, JMJD2A Tudor inh 79µM
Cc1cccc(-c2nnc(SCC(=O)NC3CC3)n2C)c1	none
Cc1ccc(CNC(=O)c2c(O)nc3ccccn3c2=O)cc1	G9a inh inconclusive (no result: Sfp inh)
CCOC(=O)c1c(NC(C)=O)sc2c1C1CCN2CC1	none (no result: TDP1 inh, G9a inh, BAZ2B block, Sfp inh)
Cc1noc(-c2ccc(-c3noc(-c4ccc(C(F)(F)F)cc4)n3)cc2)n1	none (no result: Sfp inh)
Cc1cc(-c2ccc(C)c(S(=O)(=O)N(C(C)C)C3CCCCC3)c2)on1	none (no result: Sfp inh)
Cc1cc(N2C(=O)C(O)=C(C(=O)c3cc4ccccc4o3)C2c2cccc(Cl)c2)no1 (stereo unspecified)	G9a inh 39.8µM, JMJD2A Tudor inh inconclusive
N=C1C(c2nc3ccccc3c(=O)[nH]2)=C(O)CN1CCO	none
Nc1nnc(SCCCC(=O)c2ccccc2)s1	none
Nc1nc(NC(=O)c2cccnc2)nn1-c1ccccc1	G9a inh 14µM, BAZ2B block 79µM, JMJD2A Tudor inh 11µM
CC1(c2ccccc2)NC(=O)N(CC(=O)Nc2ccc(S(=O)(=O)Nc3ncccn3)cc2)C1=O (stereo unspecified)	none (no result: TDP1 inh, Sfp inh)
Cc1cc(/C=C2\SC(=O)N(C)C2=O)c(C)n1-c1ccc(O)cc1	G9a inh 79.4µM, BAZ2B block 50.1µM, JMJD2A Tudor inh inconclusive (no result: TDP1 inh)
COCCCNc1cc(C)nc2ccccc12	none
CCOC(=O)c1[nH]c2ccccc2c1NC(=S)Nc1ccccc1C	G9a inh 32µM, Sfp inh inconclusive
C=CCSc1nnc(NC(=O)c2nc(SCC)ncc2Cl)s1	G9a inh 7.94µM
Cc1ccc(-c2nc(CS(=O)CC(=O)NCCN3CCCCC3C)c(C)o2)cc1 (stereo unspecified)	none
Cc1[nH]c2ccc3ccccc3c2c(=O)c1C/C=C/Cl	none (no result: TDP1 inh)
CCc1ccc(NC(=O)Cc2ccc(OC)cc2)cc1	none (no result: JMJD2A Tudor inh, HP1b binding inh)
